Consider 20 compounds from PubChem BioAssay (NCI).

“And” between values parts separate entries of the source, which are not always exact repeats. Equal entries are not always repeated. This is part of a sample that, as a whole, favours compounds with a hit. Of some 79,000 tested, about 15% had one in any assay. Values without a mark were called inactive. The source made the active and inactive calls. Cut-off read from the data, not from the text of the source: active = growth inhibition above about 70%; inactive = the rest.

Assay [1] can be described thus: NCI Yeast Anticancer Drug Screen. Data for the rad50 strain (AID 155).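 Note: 0% = growth of vehicle-only cultures of the same strain.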 The note with it: S. cerevisiae rad50 strain growth inhibition; at 50.0 µM; hits give high values. The method, boiled down:
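Yeast carrying a defined DNA repair defect were exposed to test compounds, and growth was compared with vehicle-treated controls to give percent inhibition.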

Assay [2] in a line: NCI Yeast Anticancer Drug Screen. Data for the mec2-1 strain (AID 157). To be noted: S. cerevisiae mec2-1 strain, at 50.0 µM, hits give high values. An outline of the steps: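 Mutant yeast (mec2-1) grown with compound; growth inhibition relative to vehicle control reported.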
Assay [3] can be described thus: NCI Yeast Anticancer Drug Screen. Data for the sgs1 mgt1 strain (AID 161).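 Note: 0% = growth of cultures given vehicle only.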 To be noted: S. cerevisiae sgs1 mgt1 strain, at 50.0 µM, hits give high values. The method, boiled down: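 Yeast cells carrying a defined DNA-repair defect were exposed to test compounds. Growth inhibition was measured relative to vehicle-treated controls.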
A short description of assay [4]: NCI Yeast Anticancer Drug Screen. Data for the cln2 rad14 strain (AID 165).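 Note: 0% = growth equal to vehicle treated cultures.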 To be noted: S. cerevisiae cln2 rad14 strain, at 50.0 µM, hits give high values. An outline of the steps:
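Readout is yeast growth inhibition versus vehicle-treated controls, using a strain with cln2 and rad14 alterations exposed to compound.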

Assay [5] is described as follows: NCI Yeast Anticancer Drug Screen. Data for the bub3 strain (AID 167). To be noted: S. cerevisiae bub3 mutant strain, at 50.0 µM, hits give high values. An outline of the steps: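 Compounds were applied to a genetically altered yeast strain carrying a cell-cycle control defect. Growth inhibition was scored against vehicle-treated controls.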
The nature of assay [6]: NCI Yeast Anticancer Drug Screen. Data for the mlh1 rad18 strain (AID 175). The note with it: S. cerevisiae mlh1 rad18 strain growth inhibition; at 50.0 µM; hits give high values. The method, boiled down:
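Genetically defined yeast (DNA repair-deficient) exposed to compounds; growth inhibition determined relative to vehicle.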

For the compound `COC(CN1CCOCCOCCOCC1)CN1CCOCCOCCOCC1`, the growth inhibition in assay [1] is -9.3%; in assay [2] it was -6.55%; in assay [3], -29.1%; in assay [4], 15.4%; in assay [5], 14.2%; in assay [6], -17.8%.
With `CCn1/c(=N\N=O)sc2ccccc21`, the growth inhibition was -4.1% in assay [1]; 6.05% in assay [2]; -4.2% in assay [3]; -23.9% in assay [4]; -35.3% in assay [5]; 3.6% in assay [6].
As for `[CH3][Sn]([CH3])([CH3])[S]C(=S)N1CCOCC1`, the growth inhibition in assay [1] is 98.7% (active); in assay [2] it was 90% (active); in assay [3] it was 98.2% (active); in assay [4] it was 94.2% (active); in assay [5], 98.5% (active); in assay [6], 98.5% (active).
As to `C[N+](C)=c1nc(N2CCc3ccccc3C2)ss1`, the growth inhibition in assay [1] is 27%; in assay [2], 37%; in assay [3], 26.4%; in assay [4], -19.4%; in assay [5] it was 12.1%; in assay [6], 47.7%.
For `O=P(Cc1ccccc1)(Oc1ccccc1)Oc1ccccc1`, the growth inhibition in assay [1] was 89.8% (active); in assay [2] it was 56.5%; in assay [3], 82.2% (active); in assay [4] it was 24.8%; in assay [5], 40.1%; in assay [6], 74.8% (active).
Regarding `CCCCSCCC(N)P(=O)(O)O` (stereo not given), the growth inhibition was -68.8% in assay [1]; -62.4% in assay [2]; -42.4% in assay [3]; 2.8% in assay [4]; -15.2% in assay [5]; -44.1% in assay [6].
In the case of `CCCCC1CN1C(=N)OCC` (stereo not given), the growth inhibition in assay [1] is 6.65%; in assay [2], -0.6%; in assay [3], 15.4%; in assay [4] it was 59.1%; in assay [5] it was 0.9%; in assay [6], 29.1%.
Consider `COc1ccc2c3c1O[C@H]1C(Br)C=C[C@H]4[C@@H](C2)N(C)CC[C@]314` (stereo not given in full), for which the growth inhibition in assay [1] was -11.8%; in assay [2], -15.8%; in assay [3], 7.15%; in assay [4], -22.6%; in assay [5], 29.2%; in assay [6], 8.35%.
As to `CCCCCCCCCCCC[C@@H](O)[C@H]1CC[C@H]([C@H](O)CCCC[C@H](O)CCCCC[C@@H](O)CC2=C[C@H](C)OC2=O)O1`, the growth inhibition in assay [1] is 10%; in assay [2], -7.05%; in assay [3], -20.8%; in assay [4] it was -7.5%; in assay [5], -1.65%; in assay [6] it was -41.2%.
For `CN1CCC2(CC1)c1ccccc1-c1ccccc12`, the growth inhibition in assay [1] is -7.7%; in assay [2], -20.6%; in assay [3] it was -2.6%; in assay [4], -25%; in assay [5], -12.7%; in assay [6] it was -38.7%.
In the case of `O=C(N=[C-]c1ccc[oH+]1)c1cccnc1.O=C(N=[C-]c1ccc[oH+]1)c1cccnc1.[Ni+2]`, the growth inhibition in assay [1] was -24.7%; in assay [2], -34.5%; in assay [3], -3.4%; in assay [4], -25.4%; in assay [5], -31.8%; in assay [6] it was 5.65%.
Consider `Cc1sc2cccc[n+]2c1C`, for which the growth inhibition was 5.85% in assay [1]; -12.9% in assay [2]; -8.95% in assay [3]; -8.95% in assay [4]; -3.4% in assay [5]; -14.4% in assay [6].
Take `COc1cc(CC(C)N)ccc1O` (stereo not given): the growth inhibition was 7.9% in assay [1]; -9.4% in assay [2]; -14.2% in assay [3]; -46.4% in assay [4]; 21.6% in assay [5]; -18.4% in assay [6].
`O=C1C[C@@H]2OCC=C3C[N+]4([O-])CC[C@]56c7ccccc7N1[C@H]5[C@H]2[C@H]3C[C@@H]64` (stereo not given in full): the growth inhibition in assay [1] is -4.85% and -6.5%; in assay [2], -7.75% and -6.3%; in assay [3], 2.05%; in assay [4], 0.9%; in assay [5], 25.4%; in assay [6] it was -3.15% and -3.7%.
Consider `CC(C)([N+](=O)[O-])S(=O)O`, for which the growth inhibition in assay [1] was -9.15%; in assay [2], -14.2%; in assay [3], -22%; in assay [4], -1.05%; in assay [5], -5.4%; in assay [6], -0.65%.
As to `CCC1(c2ccccc2)C(=O)N(CCCl)C(=O)N(CCCl)C1=O`, the growth inhibition was 27.7% in assay [1]; 15.8% in assay [2]; 4.35% in assay [3]; -21.7% in assay [4]; 12.2% in assay [5]; 17.4% in assay [6].
Turning to `COc1ccc2c(c1OC(C)=O)-c1cc(O)cc3c1C(C2)N(C(=O)CN(CCCl)CCCl)CC3` (stereo not given), the growth inhibition in assay [1] is 19.6% and 6.5%; in assay [2], 8.65% and 5.4%; in assay [3], 24.7% and -25.4%; in assay [4], 10.8% and -4.95%; in assay [5] it was 22.2% and -7.95%; in assay [6], -21.7% and -30.4%.
Consider `O=S(=O)(O)O.[W]`, for which the growth inhibition was 27.2% in assay [1]; -7.55% in assay [2]; 14.3% in assay [3]; -5.65% in assay [4]; 18% in assay [5]; -8.95% in assay [6].
As for `CC(=O)[CH-]C(C)=O.CC(=O)[CH-]C(C)=O.CC(=O)[CH-]C(C)=O.[Ga+3]`, the growth inhibition is 28.6% in assay [1]; 13.9% in assay [2]; 15.3% in assay [3]; 42.6% in assay [4]; 31.1% in assay [5]; 18.6% in assay [6].
For the compound `COC1CC(OC2C(C)OC(OC3C(C)OC(OC4C(C)OC(O[C@H]5CC[C@@]6(C)C(=CC[C@]7(O)[C@@H]6C[C@@H](OC(C)=O)[C@@]6(C)[C@]7(O)CC[C@@]6(O)C(C)=O)C5)CC4OC)CC3OC)CC2OC)OC(C)C1O` (stereo not given in full), the growth inhibition is -7.85% in assay [1]; -7.45% in assay [2]; -9.55% in assay [3]; -3.7% in assay [4]; -12.7% in assay [5]; -47.1% in assay [6].
